# Assay results: PubChem BioAssay AID686999 (Broad Institute, 2013)
# Results with a measured potency or affinity are listed apart. Inconclusive results are not listed. Active and inactive are the calls of the source.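 Rule for the calls: active = active in every separate test run, each with half-maximal potency at or under twice its top valid dose; inconclusive = the separate test runs give conflicting calls; inactive = inactive in every test run, including signal rising instead.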
# Assay: Cryptococcus growth inhibition by alamar blue – cell lysis, cherry-picks, replicate tests, mechanism study for C. neoformans antifungal project, dose response (AID 686999)
# Conditions: 72 h; series mostly up to 35 µM
row,Structure (SMILES),outcome
1,O=C(NC(=S)Nc1cc(Cl)ccc1N1CCOCC1)c1ccccc1[N+](=O)[O-],inactive
2,CC(C)CC1(C)N=C(c2ccccc2)C(=S)N1 (stereo unspecified),inactive
3,Cc1ccc(C(=O)NC(=S)Nc2ccc(N3CCOCC3)cc2)cc1,inactive
4,O=C(NC(=S)Nc1ccccc1N1CCCC1)c1ccc([N+](=O)[O-])cc1,inactive
5,COCCN1C(=S)N[C@@H](c2ccccc2)C(C(=O)OC)=C1C,inactive
6,COc1cccc(NC(=S)NC(=O)Cc2ccc(Cl)cc2)c1,inactive
7,CCCCN1C(=S)NC[C@@H]1Cc1ccccc1,inactive
8,COC(=O)C1=C(C)N(Cc2ccc(F)cc2)C(=S)NC1c1ccccc1 (stereo unspecified),inactive
9,COc1ccccc1NC(=S)NCc1ccccc1Cl,inactive
10,O=C(Cc1ccccc1)N[C@H]1C=C[C@@H](CC(=O)N2CCOCC2)O[C@@H]1CO,inactive
11,O=C(NC(=S)Nc1ccccc1N1CCCC1)c1ccccc1[N+](=O)[O-],inactive
12,CCc1ccc(C(C)NC(=S)NCc2ccc(F)cc2)cc1 (stereo unspecified),inactive
13,S=C(Nc1ccc(Cl)cc1Cl)Nc1ccccc1Oc1ccccc1,inactive
14,Fc1ccccc1NC(=S)NCCc1cccc(Cl)c1,inactive
15,O=C(NC(=S)NCC1COc2ccccc2O1)c1ccc(Cl)cc1 (stereo unspecified),inactive
16,CO[C@H]1CN(C)C(=O)c2cc(NC(=O)C3CC3)ccc2OC[C@@H](C)N(Cc2cncnc2)C[C@H]1C,inactive
17,COC(=O)C1=C(C)N(Cc2ccc(Cl)cc2)C(=S)NC1c1cccc(Cl)c1 (stereo unspecified),inactive
18,O=C(NC(=S)Nc1ccccc1N1CCOCC1)c1cccc([N+](=O)[O-])c1,inactive
19,S=C(NCCCc1ccccc1)Nc1ccccc1,inactive
20,COc1ccccc1NC(=S)NCc1ccc(Cl)cc1,inactive
21,O=C(NC(=S)Nc1cccc(F)c1)c1cccc([N+](=O)[O-])c1,inactive
